IMPase inh = qHTS Assay for Identifying the Cell-Membrane Permeable IMPase Inhibitors. CHO-M1 cells, IP1 accumulation, HTRF TR-FRET ratio. Inositol monophosphatase 1 (Rattus norvegicus), P97697. inhibition (IP1 accumulation), % at 46.1 µM. 120,000 tested, under 10 active; active = well fitted curve in the direction sought with a large enough effect in the signal ratio, not every such curve was filed as active; inconclusive = small, poorly fitted or top-dose-only effect, or a change in a side signal; inactive = no such curve, though single readings can be large or run the other way; the % refers to the signal ratio;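 note: cells stimulated with carbachol in lithium chloride buffer; higher means more IMPase inhibition seen as more IP1 and lower FRET ratio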
Target sequence (P97697 whole entry, looked up): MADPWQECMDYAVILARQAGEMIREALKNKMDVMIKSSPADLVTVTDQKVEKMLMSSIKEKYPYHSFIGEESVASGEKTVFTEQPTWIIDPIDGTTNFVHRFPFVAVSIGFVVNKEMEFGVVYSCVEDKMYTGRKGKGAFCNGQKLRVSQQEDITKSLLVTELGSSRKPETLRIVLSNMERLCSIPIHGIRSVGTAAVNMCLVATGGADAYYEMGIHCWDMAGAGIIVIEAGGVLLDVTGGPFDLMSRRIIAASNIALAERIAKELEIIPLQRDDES
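Measured: the HTRF emission ratio (665/620 nm) plus the 620 nm donor channel, each fitted to the Hill equation to give AC50. Cells were CHO-M1 given compounds up to 46 uM and a 30 min carbachol stimulation at 37C.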
IMPase Li cell = qHTS Assay for Identifying the Cell-Membrane Permeable IMPase Inhibitors: Potentiation with Lithium | 210,000 tested, 0.35% active | Potency, µM (series often up to 59.4 µM), usual class: inhibitors | CHO-M1 cells, IP1 TR-FRET (IP-One), carbachol + lithium;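 note: IP1 builds up when IMPase is blocked and the TR-FRET signal falls; nearly all actives have a fitted effect of over 50% in size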
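Steps: plate 2000 CHO-M1 cells per well and culture 16–30 h; add compound and lithium; incubate 30 min, 37C; add d2-IP1 tracer and Eu cryptate anti-IP1 antibody in lysis buffer; read after 10 min at room temperature.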
HPGD block = qHTS Assay for Inhibitors of HPGD (15-Hydroxyprostaglandin Dehydrogenase); purified HPGD, NADH fluorescence kinetic, PGE2 substrate; 150,000 tested, 4.3% active; Potency, µM, actives largely listed as inhibitors; AID 894, 2007; 15-hydroxyprostaglandin dehydrogenase [NAD(+)] (Homo sapiens), P15428; active = well fitted inhibition curve with a large enough effect, not every such curve was filed as active; inconclusive = small, poorly fitted or top-dose-only effect, or another doubt; inactive = no such curve, though single readings can be large or run the other way
Target sequence (P15428 whole entry, looked up): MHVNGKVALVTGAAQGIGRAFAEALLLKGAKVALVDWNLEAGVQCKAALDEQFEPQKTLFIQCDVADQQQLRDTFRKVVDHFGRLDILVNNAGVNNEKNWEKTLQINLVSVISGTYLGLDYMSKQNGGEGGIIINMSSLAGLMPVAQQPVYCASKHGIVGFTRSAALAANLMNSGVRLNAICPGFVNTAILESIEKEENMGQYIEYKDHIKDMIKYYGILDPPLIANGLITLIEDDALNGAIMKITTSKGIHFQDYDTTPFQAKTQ
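20 nM HPGD preincubated 15 min at room temperature with compound in 50 mM Tris-HCl pH 8, 0.01% Tween 20. Started with 1 mM NAD+ and 30 uM prostaglandin E2; NADH fluorescence (360/450 nm) read 5 times over 30-s intervals, last minus first.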
PNC inhibitor = High Content Assay for Compounds that inhibit the Assembly of the Perinucleolar Compartment | PC3M PTB-GFP, PNC prevalence imaging, 16 h; stronger effect = lower value | 140,000 tested, 3.1% active | activity change (PNC), negative = inhibition, % at 10 µM;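 active = readout at or below -70, meaning at least 70% loss of cells showing the perinucleolar compartment, a nuclear body marking cancer cells; inconclusive = readout between -30 and a set limit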
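Compounds are pinned in duplicate onto adhered PC3M cells stably expressing GFP-tagged PTB and incubated 16 h at 37 C. Cells are then fixed, nuclei stained with Hoechst, and PNC-positive cells counted.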
15-hLO-2 inh = qHTS Assay for Inhibitors of 15-hLO-2 (15-human lipoxygenase 2). Potency, µM (highest dose often 57.1 µM), actives largely listed as inhibitors. 110,000 tested, 0.56% active. AID 881, 2007. Polyunsaturated fatty acid lipoxygenase ALOX15B (Homo sapiens), O15296. purified 15hLO-2, xylenol orange hydroperoxide absorbance; note: nearly all actives have a fitted effect of over 60% in size
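Purified human 15hLO-2 (50 nM) preincubated 15 min with compound, then 45 uM arachidonic acid for 90 min at RT in 25 mM Hepes pH 7.5, 0.01% Triton X-100. Hydroperoxide detected by Fe-xylenol orange; 573/405 nm absorbance ratio.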
12-hLO inh = qHTS Assay for Inhibitors of 12-hLO (12-human lipoxygenase); Polyunsaturated fatty acid lipoxygenase ALOX12 (Homo sapiens), P18054; Potency, µM (titrated, usually from 57.1 µM), usual class: inhibitors; purified 12-hLO, xylenol orange hydroperoxide absorbance; 150,000 tested, 0.12% active; note: nearly all actives have a fitted effect of over 55% in size
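Xylenol orange chromogenic assay: hydroperoxide from 12hLO oxidises Fe(II), giving red-shifted Fe(III)-XO absorbance. Conditions: 150 nM enzyme, 40 uM arachidonic acid, 25 mM Hepes pH 7.0, 0.01% Triton X-100, 30 min, room temperature.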
Hits are given with their value; i = inactive; ? = inconclusive; nt = no result shown; [ ] = dose if it differs, or a comment. A selection: hits, their analogues and other compounds. The true share with any hit is near 5.4%. Unless noted, calls come from the whole dose curve; as a rule, active = well fitted curve in the direction sought with a large enough effect; inconclusive = small, poorly fitted or top-dose-only effect, or another doubt; inactive = no such curve, though single readings can be large; an effect the other way counts as inactive or inconclusive.

SMILES	IMPase inh	IMPase Li cell	HPGD block	PNC inhibitor	15-hLO-2 inh	12-hLO inh
CCOC(=O)Nc1ccc(C(=O)NCC2CCCO2)cc1 (stereo not given)	i	i	16µM	i	i	i
O=c1c(-c2ccc(Cl)cc2)nc2cnc(N3CCNCC3)nc2n1-c1ccccc1	nt	i	nt	nt	i	nt
O=C(CCC(=O)Nc1ccccc1)N/N=C/c1ccncc1	?	i	22µM	i	?	i
S=c1[nH]nc(COc2ccccc2)n1/N=C/c1ccncc1	nt	i	nt	nt	nt	nt
O=C(NCc1nc2ccccc2[nH]1)c1ccco1	i	i	i	-98	i	i
CCOC(=O)c1c(C)oc2cc(Br)c(OC(C)C(=O)OCC)cc12 (stereo not given)	i	i	i	-100.0	i	i
CCn1c(SCC(=O)Nc2nc3c(s2)CCCC3)nnc1-c1ccccc1	i	i	i	?	i	i
Cc1ccc(C2=C(Cl)C(=O)C(c3ccc(C)cc3)=C(Cl)C2=O)cc1	nt	i	2.2µM	nt	i[11.4 µM]	i[11.4 µM]
N[C@@H](Cc1cccc([N+](=O)[O-])c1)C(=O)O	nt	i	i	nt	i[11.4 µM]	i[11.4 µM]
COC(=O)c1ccc(CSc2n[nH]c(=S)s2)o1	i	i	?	?	?	i
NCCSc1nc2ccccc2s1	nt	i	i	nt	i[11.4 µM]	i[11.4 µM]
CN1CCN(C2CCCCCC2)CC1	i	i	i	-119	nt	i
Cc1nn2c(N)c(C#N)cnc2c1-c1ccccc1	i	i	i	-81.8	nt	i
COc1ccc(CNc2ccc(-c3ccccc3OC)nn2)cc1	i	i	15.8µM	?	i	i
CC(=O)/C=C\c1cn(-c2ncc(C(F)(F)F)cc2Cl)c2ccccc12	i[1.84 µM]	i	32µM	-124	i[11.4 µM]	i
CC(NC(=O)NC(N)=O)(C(F)(F)F)C(F)(F)F	i	i	i	-109	i	i
COc1cc(C(=O)Nc2nnc(C(C)(C)C)s2)c([N+](=O)[O-])cc1OC	nt	i	20µM	i	nt	i
O=c1[nH]c2cc(C(F)(F)F)c(N3CCOCC3)cc2n(CP(=O)(O)O)c1=O	nt	i	i	nt	i[0.0915 µM]	i[0.00818 µM]
COc1ccc(CNc2nc(-c3ccccc3)nn2S(=O)(=O)c2ccccc2)cc1	i	nt	nt	nt	nt	nt
CC1(OC(=O)c2ccco2)C(=O)C2=COC(C3CC3)=CC2=C(Br)C1=O (stereo not given)	nt	i	i	nt	nt	i
O=C(O)Cn1c(SCc2cccc3ccccc23)nc2ccccc21	i	i	25µM	i	i	i
COc1ccc(-c2cc(C(=O)O)c3c(C)nn(-c4ccccn4)c3n2)cc1	i	i	?	i	i	i
Cc1ccccc1NC(=O)CSc1nc2cc3c(cc2cc1C)CCC3	?	i	i	i	i	i
COc1ccccc1NC(=S)NC(=O)/C=C/c1ccco1	nt	i	28.2µM	i	nt	?
CCCCn1c(-c2csc3c2CCCC3)n[nH]c1=S	i	i	16µM	i	?	?
SMILES	IMPase inh	IMPase Li cell	HPGD block	PNC inhibitor	15-hLO-2 inh	12-hLO inh
CC1CCCC2(C1)NC(=S)c1c(sc3c1CCCC3)N2 (stereo not given)	i	i	4.5µM	?	13µM	i
COc1ccc(S(=O)(=O)Nc2ccccc2C(=O)NC(C)(C)C)cc1OC	i	i	?	-112	i	i
O=C(Nc1ccc(CN2CCOCC2)cc1)c1ccc(-c2cc(Cl)ccc2Cl)o1	i	i	?	i	i	i
CCOC(=O)C1=C(C)NC(=S)NC1/C=C/c1ccccc1 (stereo not given)	i	i	i	-100	nt	?
c1ccc(Cn2nnc3c(N4CCc5ccccc5C4)ncnc32)cc1	i	i	32µM	i	i	i
CCOC(=O)C1CCCN(C(=O)c2ccc(Cl)cc2)C1 (stereo not given)	nt	i	nt	nt	nt	nt
COC(=O)[C@@]1(Cc2ccc(OC)cc2)[C@H]2c3cc(C(=O)N(C)C)n(Cc4ccc(OC)c(OC)c4)c3C[C@H]2CN1C(=O)c1ccccc1	nt	i	i	nt	i	i
O=C(NC(=S)Nc1ccc(S(=O)(=O)NC2CCCCC2)cc1)c1cccs1	i	nt	nt	?	nt	5.01µM
COC(=O)c1ccccc1S(=O)(=O)N1CCc2nc(COc3ccccc3)c3c(c2C1)CO[C@@H](C)C3	nt	i	i	nt	nt	i[11.4 µM]
CCc1nc(SCC(=O)NNC(=O)c2ccc(OC)cc2)c2ccccc2n1	nt	8.9µM	nt	nt	nt	nt
CC1=C(C(=O)Nc2ccccc2)C(c2cccc(O)c2)n2nc(-c3ccccc3Cl)nc2N1 (stereo not given)	i	nt	nt	nt	nt	nt
CCCC(=O)Nc1ccc(C(=O)N2CCCC2)cc1	i	i	14µM	?	i	i
Cc1nn(Cc2ccccc2)c(Cl)c1C(=O)OCc1nnc(-c2ccc(Cl)cc2)o1	i	i	i	i	i	i
NC(C(=O)O)C(CC(=O)O)c1ccc(Cl)cc1 (stereo not given)	nt	i	nt	nt	nt	nt
COc1cc(/C=C2/C(=O)ON=C2c2ccccc2)ccc1O	nt	i	11.2µM	i	nt	i
C=CCOc1c(Br)cc(/C=N/n2c(CC)n[nH]c2=S)cc1Br	nt	i	3.2µM	i	nt	i
COC(=O)CCCC(=O)Nc1ccc(Cl)c(Cl)c1	i	i	i	-100	nt	i
c1ccc2c(CSc3nnc(-c4ccncc4)o3)cccc2c1	i	i	25µM	i	i	i
CN(C)CCNC(=O)c1ccc(-n2c(=O)c(=O)[nH]c3ccccc32)cc1	nt	nt	i	nt	nt	i
N#Cc1cccc(-c2cc(NCc3ccccc3)ncn2)c1	nt	i	nt	nt	i	nt
Cc1ccccc1-c1cc(-c2ccccc2O)on1	i	i	14µM	i	i	i
CCc1nc(N)c(C#N)c(-c2cccc3ccccc23)c1C	i	i	i	-100	nt	i
COC(=O)C(Cc1c[nH]c2ccccc12)NC(C)=O (stereo not given)	nt	i	i	i	nt	i
CCOc1ccc(-c2csc(N)c2C(=O)OC)cc1	i	i	14.1µM	i	i	i
C[C@]12C[C@H](O)C3[C@@H](CCC4=CC(=O)CC[C@@]43C)[C@@H]1CC[C@@H]2C(=O)CO (stereo not given in full)	nt	i	i	nt	nt	nt
SMILES	IMPase inh	IMPase Li cell	HPGD block	PNC inhibitor	15-hLO-2 inh	12-hLO inh
COc1ccc(-c2oc3ncn4nc(-c5ccccc5Cl)nc4c3c2-c2ccc(OC)cc2)cc1	i	nt	nt	nt	nt	nt
CC(=O)c1c(C)nc2ccc(Br)cc2c1C(=O)O	?	1µM	i	i	i	i
CCOC(=S)SCC(=O)N1CCc2cc(OC)c(OC)cc2C1C1C(=O)CC(C)(C)CC1=O (stereo not given)	nt	i	i	?	nt	i
CCOC(=O)c1cnc(N(C)C)nc1SC(=N)N	nt	i	i	nt	i[11.4 µM]	i[11.4 µM]
Cc1ccc2[nH]c3c(c2c1)CN(C(=O)CN1CCCc2ccccc21)CC3	i	i	22µM	i	i	i
O=C(OCCN1C(=O)c2cccc3c(N4CCOCC4)ccc(c23)C1=O)c1ccc(Cl)cc1Cl	i	i	i	-98	nt	i
O=c1c2cc(-c3ccccc3)sc2ncn1-n1cccc1	?	i	i	i	i	i
O=S(=O)(Cc1ccccc1)N1CCCCC1	i	i	32µM	i	i	i
